This is an account of results in PubChem BioAssay (NCATS).

Records with an inconclusive call do not appear. A call without a number means that no potency is given here. Calls of active or inactive are those of the source. Calls follow the shape of the dose curve; as a rule, active = well fitted inhibition curve with a large enough effect; inconclusive = small, poorly fitted or top-dose-only effect; inactive = flat fitted curve, though single readings scatter. Numbered stars: 1 amine (or outer) side, 2 acyl side, 3 side chain; on linkers, the order of the positions; unused ones are H or OH. Bridge positions count the residues as written; N and C are the ends. Square brackets hold non-standard residues; d marks the D form. Peptide text beside a SMILES is read from it. I, II: the chains in the order shown. Actinocin(9to1) = Cc1c2oc3c(C)ccc(C(=O)[*:1])c3nc-2c(C(=O)[*:2])c(N)c1=O; NMeV = CN[C@H](C(=O)O)C(C)C; Sar = CNCC(=O)O

Chain of Phospholipid hydroperoxide glutathione peroxidase GPX4 (Homo sapiens) (P36969 whole entry, looked up): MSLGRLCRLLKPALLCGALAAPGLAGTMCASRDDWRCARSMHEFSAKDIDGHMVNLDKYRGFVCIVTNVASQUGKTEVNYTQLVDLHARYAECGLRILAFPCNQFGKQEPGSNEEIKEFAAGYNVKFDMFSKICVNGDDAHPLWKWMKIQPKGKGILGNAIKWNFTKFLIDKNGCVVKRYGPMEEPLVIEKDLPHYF

The test addresses Phospholipid hydroperoxide glutathione peroxidase GPX4 (Homo sapiens) (UniProt P36969). In words: Primary qHTS Assay for Inhibitors of Recombinant Selenoprotein Glutathione Peroxidase 4 (GPX4) (AID 1845192). Also: nearly all actives have a fitted effect of over 65% in size. To be noted: recombinant GPX4, GR-coupled NADPH fluorescence, 15 min; series mostly up to 50 µM. The gist of the method:
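NADPH consumption followed by fluorescence at 340/450 nm, t=0 and after 15 min at room temperature. Reaction started with cumene hydroperoxide (0.5 mM final) after 30 min compound–GPX4 preincubation; final 200 nM GPX4, 100 nM GR, 1 mM GSH, 0.5 mM NADPH.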
On the technique in general: In qHTS, concentration-response curves come from the screen itself.
For the compound `COc1ccc(CCN2CCC(Nc3nc4ccccc4n3Cc3ccc(F)cc3)CC2)cc1`, the Potency result is “inactive”.

In the case of `CCCCOc1ccc(OCCCN2CCOCC2)cc1`, the Potency result was “inactive”.

Take `CC(O)(P(=O)(O)O)P(=O)(O)O`: the Potency entry is “inactive”.

Take `CCCCC(=O)O[C@]1(C(=O)CO)CC[C@H]2[C@@H]3CCC4=CC(=O)CC[C@]4(C)[C@H]3[C@@H](O)C[C@@]21C`: the Potency entry is “inactive”.

In the case of `NCCC(O)(P(=O)(O)O)P(=O)(O)O`, the Potency entry was “inactive”.

As for `C/C=C(/C(=C/C)c1ccc(O)cc1)c1ccc(O)cc1`, the Potency entry is “inactive”.

For `CN1CCCC(CC2c3ccccc3Sc3ccccc32)C1` (stereo unspecified), the Potency result is “inactive”.

Regarding `Cc1cc(O)c(C(C)C)cc1Cl`, the Potency result was “inactive”.

Turning to `COc1cccc2c1C(=O)c1c(O)c3c(c(O)c1C2=O)C[C@@](O)(C(C)=O)C[C@@H]3O[C@H]1C[C@H](N)[C@H](O)[C@H](C)O1`, the Potency entry was “inactive”.

As to `CCN(CC)C(=O)N1CCN(C)CC1`, the Potency result was “inactive”.

Regarding `N[C@H](CO)C(=O)O`, the Potency result was “inactive”.

With `CC1=C(C(=O)OC(C)C)C(c2cccc([N+](=O)[O-])c2)C(C(=O)OC2CN(C(c3ccccc3)c3ccccc3)C2)=C(N)N1` (stereo unspecified), the Potency entry is “inactive”.

Regarding `OCc1ccccc1O`, the Potency entry is “inactive”.

For the compound `CCCC(=O)Nc1ccc(OCC(O)CNC(C)C)c(C(C)=O)c1` (stereo unspecified), the Potency entry is “inactive”.

On to `C=C(CC)C(=O)c1ccc(OCC(=O)O)c(Cl)c1Cl`, for which the Potency result was “inactive”.

`Cc1c2oc3c(C)ccc(C(=O)N[C@@H]4C(=O)N[C@H](C(C)C)C(=O)N5CCC[C@H]5C(=O)N(C)CC(=O)N(C)[C@@H](C(C)C)C(=O)O[C@@H]4C)c3nc-2c(C(=O)N[C@@H]2C(=O)N[C@H](C(C)C)C(=O)N3CCC[C@H]3C(=O)N(C)CC(=O)N(C)[C@@H](C(C)C)C(=O)O[C@@H]2C)c(N)c1=O` (I: T[dV]P[Sar][NMeV] / II: T[dV]P[Sar][NMeV]; ester I:1-I:C, II:1-II:C; linker I:N-II:N via Actinocin(9to1)): the Potency entry was “inactive”.

`CCN(CC)C(=O)/C(C#N)=C/c1cc(O)c(O)c([N+](=O)[O-])c1`: the Potency result is “inactive”.

For `C[C@]12C=CC(=O)C=C1CC[C@@H]1[C@@H]2[C@@H](O)C[C@@]2(C)[C@H]1CC[C@]2(O)C(=O)CO`, the Potency entry is “inactive”.

Regarding `Oc1ccc(Cl)c2cccnc12`, the Potency result was “inactive”.

`O=c1c(-c2ccccc2)c1-c1ccccc1`: the Potency result is “inactive”.

As to `O=c1[nH]c(=O)n([C@H]2C[C@H](O)[C@@H](CO)O2)cc1C(F)(F)F`, the Potency result was “inactive”.
